Columns and labels:
Assay in all cases: DAPPL (digital affinity profiling via proximity ligation, sequencing); 10 mM Tris-HCl pH 7.5, 50 mM NaCl, 1 mM DTT, 4% glycerol, room temperature, 30 min; GST-TFs on glutathione beads, 16-mer random dsDNA library, 0.1% formaldehyde crosslink after washing; high values mean tight binding
FLI1 = biological target: T1, FLI1 (Homo sapiens, UniProt Q01543 1-452); details: protein: recombinant; tags: N-terminal GST; dsDNA, one strand shown
T1 sequence: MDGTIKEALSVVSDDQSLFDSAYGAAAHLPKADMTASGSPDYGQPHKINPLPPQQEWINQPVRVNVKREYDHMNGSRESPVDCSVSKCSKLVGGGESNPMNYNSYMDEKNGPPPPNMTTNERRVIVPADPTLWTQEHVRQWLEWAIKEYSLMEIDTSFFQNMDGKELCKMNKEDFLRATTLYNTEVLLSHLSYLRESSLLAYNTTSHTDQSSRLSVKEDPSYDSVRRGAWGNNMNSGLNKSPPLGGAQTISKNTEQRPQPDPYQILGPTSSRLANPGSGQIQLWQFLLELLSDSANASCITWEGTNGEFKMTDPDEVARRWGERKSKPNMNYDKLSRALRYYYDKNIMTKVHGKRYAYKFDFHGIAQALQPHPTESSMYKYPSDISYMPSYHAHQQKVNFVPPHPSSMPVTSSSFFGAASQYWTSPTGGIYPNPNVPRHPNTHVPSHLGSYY
Summary of the method: (§1)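 Sequencing on an Illumina NextSeq500 followed washing, crosslinking with 0.1% formaldehyde, proximity ligation (BsaI/T4 ligase, 1 h, 37 °C) and PCR amplification of pools that had been incubated for 30 min at room temperature with 200 nmole of a random double-stranded 16-mer DNA library in Tris/NaCl/DTT/glycerol buffer. Each pool held DNA-barcoded human transcription factors, expressed in yeast as GST fusions and captured on glutathione beads, plus a tag-only sample. Binding signal is a hexamer's read frequency for a factor divided by its frequency in the tag-only sample.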

ELK1 = biological target: T2, ELK1 (Homo sapiens, UniProt P19419 1-428); details: protein: recombinant; tags: N-terminal GST; dsDNA, one strand shown
T2 sequence: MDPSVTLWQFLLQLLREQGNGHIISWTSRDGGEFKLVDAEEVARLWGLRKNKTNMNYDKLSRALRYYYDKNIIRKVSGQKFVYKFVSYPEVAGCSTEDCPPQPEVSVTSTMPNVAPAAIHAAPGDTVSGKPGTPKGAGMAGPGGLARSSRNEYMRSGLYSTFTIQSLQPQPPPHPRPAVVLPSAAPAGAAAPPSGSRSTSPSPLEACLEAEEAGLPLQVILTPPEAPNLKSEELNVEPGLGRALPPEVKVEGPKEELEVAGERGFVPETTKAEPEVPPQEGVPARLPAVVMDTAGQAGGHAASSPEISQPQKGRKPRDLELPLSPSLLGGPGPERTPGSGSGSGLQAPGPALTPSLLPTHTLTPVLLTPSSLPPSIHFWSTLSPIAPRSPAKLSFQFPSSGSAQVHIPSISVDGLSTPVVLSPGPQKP
Summary of the method: as §1

GABPA = biological target: T3, GABPA (Homo sapiens, UniProt Q06546 1-454); details: protein: recombinant; tags: N-terminal GST; dsDNA, one strand shown
T3 sequence: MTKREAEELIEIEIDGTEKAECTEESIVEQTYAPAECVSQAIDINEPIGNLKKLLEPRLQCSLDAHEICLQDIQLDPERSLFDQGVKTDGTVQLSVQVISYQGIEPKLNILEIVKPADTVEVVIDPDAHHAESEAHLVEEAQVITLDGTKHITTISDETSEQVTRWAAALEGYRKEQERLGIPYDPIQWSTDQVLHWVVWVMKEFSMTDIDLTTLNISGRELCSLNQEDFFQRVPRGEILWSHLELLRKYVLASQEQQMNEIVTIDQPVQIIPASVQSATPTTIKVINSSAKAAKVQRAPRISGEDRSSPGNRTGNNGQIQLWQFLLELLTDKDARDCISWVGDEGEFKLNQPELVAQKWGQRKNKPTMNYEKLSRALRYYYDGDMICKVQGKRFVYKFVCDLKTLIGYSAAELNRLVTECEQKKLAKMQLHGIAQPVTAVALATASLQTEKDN
Summary of the method: as §1

ERG = biological target: T4, ERG (Homo sapiens, UniProt P11308 1-479); details: protein: recombinant; tags: N-terminal GST; dsDNA, one strand shown
T4 sequence: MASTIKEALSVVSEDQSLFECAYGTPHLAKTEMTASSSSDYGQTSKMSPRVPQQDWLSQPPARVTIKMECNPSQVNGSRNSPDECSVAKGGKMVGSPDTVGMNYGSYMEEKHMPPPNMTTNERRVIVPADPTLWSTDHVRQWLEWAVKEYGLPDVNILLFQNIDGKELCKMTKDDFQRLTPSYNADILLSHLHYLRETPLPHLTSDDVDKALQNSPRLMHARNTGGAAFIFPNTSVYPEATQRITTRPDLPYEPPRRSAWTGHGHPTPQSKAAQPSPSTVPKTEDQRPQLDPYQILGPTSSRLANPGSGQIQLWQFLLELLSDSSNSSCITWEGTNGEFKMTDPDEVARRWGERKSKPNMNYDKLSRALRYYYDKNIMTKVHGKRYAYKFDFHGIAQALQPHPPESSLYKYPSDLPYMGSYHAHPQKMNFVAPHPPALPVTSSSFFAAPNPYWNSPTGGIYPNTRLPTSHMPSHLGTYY
Summary of the method: as §1

ELF1 = ELF1 (Homo sapiens, UniProt P32519 1-619); details: protein: recombinant; tags: N-terminal GST; dsDNA, one strand shown
Summary of the method: as §1

EHF = biological target: T5, EHF (Homo sapiens, UniProt Q9NZC4 1-300); details: protein: recombinant; tags: N-terminal GST; dsDNA, one strand shown
T5 sequence: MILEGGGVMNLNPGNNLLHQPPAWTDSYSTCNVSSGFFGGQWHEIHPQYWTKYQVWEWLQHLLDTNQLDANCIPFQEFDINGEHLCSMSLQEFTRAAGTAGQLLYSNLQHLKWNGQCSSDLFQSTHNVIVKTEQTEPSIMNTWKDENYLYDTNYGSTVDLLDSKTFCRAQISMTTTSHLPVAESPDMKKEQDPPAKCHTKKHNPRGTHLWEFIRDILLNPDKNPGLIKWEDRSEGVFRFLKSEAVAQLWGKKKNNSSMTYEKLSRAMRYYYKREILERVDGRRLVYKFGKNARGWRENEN
Summary of the method: as §1

SPI1 = SPI1 (Homo sapiens, UniProt P17947 1-270); details: protein: recombinant; tags: N-terminal GST; dsDNA, one strand shown
Summary of the method: as §1

SPIB = SPIB (Homo sapiens, UniProt Q01892 1-262); details: protein: recombinant; tags: N-terminal GST; dsDNA, one strand shown
Summary of the method: as §1

ELK3 = biological target: T6, ELK3 (Homo sapiens, UniProt P41970 1-407); details: protein: recombinant; tags: N-terminal GST; dsDNA, one strand shown
T6 sequence: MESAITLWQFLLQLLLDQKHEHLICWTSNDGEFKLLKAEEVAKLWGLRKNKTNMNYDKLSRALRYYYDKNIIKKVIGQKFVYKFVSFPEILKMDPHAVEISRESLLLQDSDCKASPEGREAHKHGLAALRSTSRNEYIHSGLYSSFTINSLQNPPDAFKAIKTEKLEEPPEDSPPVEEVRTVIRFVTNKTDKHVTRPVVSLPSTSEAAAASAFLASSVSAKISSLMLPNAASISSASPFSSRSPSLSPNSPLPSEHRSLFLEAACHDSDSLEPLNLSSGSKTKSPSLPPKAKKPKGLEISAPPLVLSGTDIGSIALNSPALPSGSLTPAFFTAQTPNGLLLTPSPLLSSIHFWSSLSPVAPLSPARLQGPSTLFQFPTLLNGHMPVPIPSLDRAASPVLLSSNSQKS
Summary of the method: as §1

FEV = biological target: T7, FEV (Homo sapiens, UniProt Q99581 1-238); details: protein: recombinant; tags: N-terminal GST; dsDNA, one strand shown
T7 sequence: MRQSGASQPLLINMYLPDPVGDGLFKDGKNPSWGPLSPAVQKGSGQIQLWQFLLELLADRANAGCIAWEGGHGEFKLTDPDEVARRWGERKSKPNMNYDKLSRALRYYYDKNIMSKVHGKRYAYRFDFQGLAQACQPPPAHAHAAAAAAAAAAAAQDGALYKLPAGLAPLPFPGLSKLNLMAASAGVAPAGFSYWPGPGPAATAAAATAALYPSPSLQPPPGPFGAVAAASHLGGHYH
Summary of the method: as §1

ETV5 = ETV5 (Homo sapiens, UniProt P41161 1-510); details: protein: recombinant; tags: N-terminal GST; dsDNA, one strand shown
Summary of the method: as §1

HSF1 = HSF1 (Homo sapiens, UniProt Q00613 1-529); details: protein: recombinant; tags: N-terminal GST; chain copies: 3; dsDNA, one strand shown
Summary of the method: as §1

SPIC = biological target: T8, SPIC (Homo sapiens, UniProt Q8N5J4 1-248); details: protein: recombinant; tags: N-terminal GST; dsDNA, one strand shown
T8 sequence: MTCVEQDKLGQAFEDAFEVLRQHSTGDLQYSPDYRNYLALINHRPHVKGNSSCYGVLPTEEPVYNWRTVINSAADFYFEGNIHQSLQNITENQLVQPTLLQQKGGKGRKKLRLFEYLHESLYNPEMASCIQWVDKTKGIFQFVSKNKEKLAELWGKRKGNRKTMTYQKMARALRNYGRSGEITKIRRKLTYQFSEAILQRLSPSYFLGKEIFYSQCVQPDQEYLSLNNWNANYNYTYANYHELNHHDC
Summary of the method: as §1

ELF4 = ELF4 (Homo sapiens, UniProt Q99607 1-663); details: protein: recombinant; tags: N-terminal GST; dsDNA, one strand shown
Summary of the method: as §1

ELK4 = biological target: T9, ELK4 (Homo sapiens, UniProt P28324-2 1-405); details: protein: recombinant; tags: N-terminal GST; dsDNA, one strand shown
T9 sequence: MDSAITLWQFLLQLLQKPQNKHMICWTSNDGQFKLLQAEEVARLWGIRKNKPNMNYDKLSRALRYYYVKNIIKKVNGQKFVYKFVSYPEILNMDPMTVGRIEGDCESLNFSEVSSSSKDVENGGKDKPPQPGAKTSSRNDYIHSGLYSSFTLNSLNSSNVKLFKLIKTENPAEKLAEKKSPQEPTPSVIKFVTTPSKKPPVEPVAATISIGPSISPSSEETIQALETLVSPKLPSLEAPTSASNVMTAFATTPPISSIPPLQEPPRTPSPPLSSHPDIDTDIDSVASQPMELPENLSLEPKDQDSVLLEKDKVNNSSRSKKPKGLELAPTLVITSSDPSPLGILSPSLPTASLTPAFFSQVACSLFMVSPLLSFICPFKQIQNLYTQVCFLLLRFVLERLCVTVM
Summary of the method: as §1

ETV2 = biological target: T10, ETV2 (Homo sapiens, UniProt O00321 1-342); details: protein: recombinant; tags: N-terminal GST; dsDNA, one strand shown
T10 sequence: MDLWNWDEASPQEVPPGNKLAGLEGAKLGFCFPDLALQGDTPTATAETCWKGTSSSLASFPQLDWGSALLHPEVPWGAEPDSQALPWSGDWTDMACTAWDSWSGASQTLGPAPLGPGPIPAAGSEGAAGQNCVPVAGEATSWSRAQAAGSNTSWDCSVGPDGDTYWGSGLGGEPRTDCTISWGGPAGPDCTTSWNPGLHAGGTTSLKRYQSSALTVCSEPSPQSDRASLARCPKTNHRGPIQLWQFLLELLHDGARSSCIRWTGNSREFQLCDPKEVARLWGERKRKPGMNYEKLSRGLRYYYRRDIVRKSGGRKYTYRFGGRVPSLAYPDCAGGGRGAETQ
Summary of the method: as §1

ELF3 = biological target: T11, ELF3 (Homo sapiens, UniProt P78545 1-371); details: protein: recombinant; tags: N-terminal GST; dsDNA, one strand shown
T11 sequence: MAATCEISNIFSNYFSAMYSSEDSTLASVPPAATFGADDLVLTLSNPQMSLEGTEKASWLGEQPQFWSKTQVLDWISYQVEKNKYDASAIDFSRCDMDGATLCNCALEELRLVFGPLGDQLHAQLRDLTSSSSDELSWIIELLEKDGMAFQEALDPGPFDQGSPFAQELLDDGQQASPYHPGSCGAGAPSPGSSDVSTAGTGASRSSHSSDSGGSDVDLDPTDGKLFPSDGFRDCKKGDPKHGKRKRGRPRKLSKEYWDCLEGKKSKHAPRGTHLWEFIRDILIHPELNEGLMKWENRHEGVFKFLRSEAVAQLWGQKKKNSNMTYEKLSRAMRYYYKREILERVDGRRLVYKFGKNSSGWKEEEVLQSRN
Summary of the method: as §1

CRX = CRX (Homo sapiens, UniProt O43186 1-299); details: protein: recombinant; tags: N-terminal GST; dsDNA, one strand shown
Summary of the method: as §1

ETV1 = ETV1 (Homo sapiens, UniProt P50549 1-477); details: protein: recombinant; tags: N-terminal GST; dsDNA, one strand shown
Summary of the method: as §1

Sequence of HSF1 (Q00613 whole entry): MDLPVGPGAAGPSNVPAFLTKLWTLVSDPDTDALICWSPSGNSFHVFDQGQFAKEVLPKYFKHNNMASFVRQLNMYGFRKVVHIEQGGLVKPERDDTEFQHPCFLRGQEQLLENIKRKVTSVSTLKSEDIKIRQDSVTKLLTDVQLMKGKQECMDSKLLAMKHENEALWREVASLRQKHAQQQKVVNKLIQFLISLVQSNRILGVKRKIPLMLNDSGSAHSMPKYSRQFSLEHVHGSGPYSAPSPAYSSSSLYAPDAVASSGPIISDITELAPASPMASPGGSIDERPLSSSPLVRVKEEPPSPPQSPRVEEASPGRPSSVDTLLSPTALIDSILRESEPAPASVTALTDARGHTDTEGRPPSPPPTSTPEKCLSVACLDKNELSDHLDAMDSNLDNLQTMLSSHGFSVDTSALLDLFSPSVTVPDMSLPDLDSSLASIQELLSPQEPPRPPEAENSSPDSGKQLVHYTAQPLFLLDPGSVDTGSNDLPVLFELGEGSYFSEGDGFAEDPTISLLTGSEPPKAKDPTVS
Sequence of CRX (O43186 whole entry): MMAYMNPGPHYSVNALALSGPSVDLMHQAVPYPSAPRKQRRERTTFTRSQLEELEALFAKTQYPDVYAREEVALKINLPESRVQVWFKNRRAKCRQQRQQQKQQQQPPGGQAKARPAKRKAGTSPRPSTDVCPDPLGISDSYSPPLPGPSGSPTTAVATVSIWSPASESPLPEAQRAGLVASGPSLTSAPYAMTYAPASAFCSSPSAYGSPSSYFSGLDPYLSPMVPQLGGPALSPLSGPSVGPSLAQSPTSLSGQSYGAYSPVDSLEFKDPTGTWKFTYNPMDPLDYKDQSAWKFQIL
Sequence of SPIB (Q01892 whole entry): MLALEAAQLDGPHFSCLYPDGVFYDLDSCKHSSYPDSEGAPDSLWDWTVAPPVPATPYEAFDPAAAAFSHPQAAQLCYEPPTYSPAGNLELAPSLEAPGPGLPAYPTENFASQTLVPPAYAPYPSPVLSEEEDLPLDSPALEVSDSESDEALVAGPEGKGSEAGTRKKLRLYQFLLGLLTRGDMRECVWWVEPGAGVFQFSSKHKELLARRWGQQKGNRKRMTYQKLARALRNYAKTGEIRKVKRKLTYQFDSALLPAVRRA
Sequence of ETV5 (P41161 whole entry): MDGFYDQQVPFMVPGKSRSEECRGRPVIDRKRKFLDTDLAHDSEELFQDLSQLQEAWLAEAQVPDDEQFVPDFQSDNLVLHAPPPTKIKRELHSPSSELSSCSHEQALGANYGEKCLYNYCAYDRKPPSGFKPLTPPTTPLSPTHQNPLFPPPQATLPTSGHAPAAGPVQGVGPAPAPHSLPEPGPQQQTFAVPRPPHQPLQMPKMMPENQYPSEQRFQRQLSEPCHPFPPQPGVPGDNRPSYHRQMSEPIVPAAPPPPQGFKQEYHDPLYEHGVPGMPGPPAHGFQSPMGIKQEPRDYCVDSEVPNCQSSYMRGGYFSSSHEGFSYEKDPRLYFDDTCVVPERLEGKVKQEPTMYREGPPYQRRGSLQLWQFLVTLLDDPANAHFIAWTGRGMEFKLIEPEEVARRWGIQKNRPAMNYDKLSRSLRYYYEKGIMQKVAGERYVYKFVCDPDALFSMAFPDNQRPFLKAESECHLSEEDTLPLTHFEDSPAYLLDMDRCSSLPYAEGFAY
Sequence of ELF1 (P32519 whole entry): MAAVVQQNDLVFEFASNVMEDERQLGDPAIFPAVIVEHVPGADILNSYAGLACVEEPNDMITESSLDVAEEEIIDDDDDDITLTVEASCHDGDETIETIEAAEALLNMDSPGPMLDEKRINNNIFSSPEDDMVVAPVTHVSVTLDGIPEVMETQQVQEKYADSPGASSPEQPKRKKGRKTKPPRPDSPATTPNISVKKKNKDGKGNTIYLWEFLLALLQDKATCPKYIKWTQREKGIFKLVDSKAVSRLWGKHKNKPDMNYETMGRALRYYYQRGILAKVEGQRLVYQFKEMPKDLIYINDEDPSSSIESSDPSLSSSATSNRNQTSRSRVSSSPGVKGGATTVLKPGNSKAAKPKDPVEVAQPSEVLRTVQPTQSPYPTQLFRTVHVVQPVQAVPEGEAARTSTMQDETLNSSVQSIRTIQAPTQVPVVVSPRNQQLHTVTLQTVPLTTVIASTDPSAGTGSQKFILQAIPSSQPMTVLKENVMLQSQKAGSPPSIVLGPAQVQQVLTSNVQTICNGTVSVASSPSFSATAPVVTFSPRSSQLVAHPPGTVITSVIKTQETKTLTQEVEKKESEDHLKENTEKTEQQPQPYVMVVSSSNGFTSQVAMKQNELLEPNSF
Sequence of ELF4 (Q99607 whole entry): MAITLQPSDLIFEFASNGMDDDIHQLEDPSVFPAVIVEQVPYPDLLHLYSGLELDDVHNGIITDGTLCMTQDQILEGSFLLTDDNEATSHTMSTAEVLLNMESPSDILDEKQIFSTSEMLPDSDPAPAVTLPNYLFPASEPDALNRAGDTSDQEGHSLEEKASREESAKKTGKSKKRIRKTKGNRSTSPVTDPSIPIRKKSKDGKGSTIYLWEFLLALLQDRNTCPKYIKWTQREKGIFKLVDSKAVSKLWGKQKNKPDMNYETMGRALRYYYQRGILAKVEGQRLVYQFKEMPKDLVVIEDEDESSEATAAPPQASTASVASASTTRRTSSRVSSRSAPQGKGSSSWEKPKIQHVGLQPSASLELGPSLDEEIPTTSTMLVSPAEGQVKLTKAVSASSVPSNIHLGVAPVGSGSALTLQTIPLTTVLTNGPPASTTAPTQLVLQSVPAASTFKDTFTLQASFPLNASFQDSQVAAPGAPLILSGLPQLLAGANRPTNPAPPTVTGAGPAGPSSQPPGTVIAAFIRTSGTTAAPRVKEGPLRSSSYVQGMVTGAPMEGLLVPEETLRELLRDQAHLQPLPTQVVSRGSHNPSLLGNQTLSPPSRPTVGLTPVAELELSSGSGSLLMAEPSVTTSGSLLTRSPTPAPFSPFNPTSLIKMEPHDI
Sequence of ETV1 (P50549 whole entry): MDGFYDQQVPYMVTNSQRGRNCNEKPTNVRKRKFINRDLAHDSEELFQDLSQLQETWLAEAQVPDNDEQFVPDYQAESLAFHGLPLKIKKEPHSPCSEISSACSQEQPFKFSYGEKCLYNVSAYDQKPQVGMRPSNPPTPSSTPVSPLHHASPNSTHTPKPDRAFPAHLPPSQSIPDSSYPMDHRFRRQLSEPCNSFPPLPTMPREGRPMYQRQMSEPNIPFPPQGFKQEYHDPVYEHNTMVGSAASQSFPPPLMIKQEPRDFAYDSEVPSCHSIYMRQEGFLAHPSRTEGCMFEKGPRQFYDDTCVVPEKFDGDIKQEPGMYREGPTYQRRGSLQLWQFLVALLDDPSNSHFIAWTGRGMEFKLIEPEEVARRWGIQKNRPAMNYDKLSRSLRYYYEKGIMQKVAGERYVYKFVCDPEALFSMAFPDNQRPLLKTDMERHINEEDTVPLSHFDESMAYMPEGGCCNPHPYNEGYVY

## CCGATA
FLI1
  binding signal: 1.16 fold enrichment (6-mer frequency, TF over GST control)
ELK1
  binding signal: 1.13 fold enrichment (6-mer frequency, TF over GST control)
GABPA
  binding signal: 1.14 fold enrichment (6-mer frequency, TF over GST control)
ERG
  binding signal: 1.14 fold enrichment (6-mer frequency, TF over GST control)
ELF1
  binding signal: 1.17 fold enrichment (6-mer frequency, TF over GST control)
EHF
  binding signal: 1.18 fold enrichment (6-mer frequency, TF over GST control)
SPI1
  binding signal: 1.09 fold enrichment (6-mer frequency, TF over GST control)
SPIB
  binding signal: 1.03 fold enrichment (6-mer frequency, TF over GST control)
ELK3
  binding signal: 1.14 fold enrichment (6-mer frequency, TF over GST control)
FEV
  binding signal: 1.14 fold enrichment (6-mer frequency, TF over GST control)
ETV5
  binding signal: 1.15 fold enrichment (6-mer frequency, TF over GST control)
HSF1
  binding signal: 1.16 fold enrichment (6-mer frequency, TF over GST control)
SPIC
  binding signal: 1.2 fold enrichment (6-mer frequency, TF over GST control)
ELF4
  binding signal: 1.2 fold enrichment (6-mer frequency, TF over GST control)
ELK4
  binding signal: 1.08 fold enrichment (6-mer frequency, TF over GST control)
ETV2
  binding signal: 1.25 fold enrichment (6-mer frequency, TF over GST control)
ELF3
  binding signal: 1.05 fold enrichment (6-mer frequency, TF over GST control)
CRX
  binding signal: 1.27 fold enrichment (6-mer frequency, TF over GST control)
ETV1
  binding signal: 1.16 fold enrichment (6-mer frequency, TF over GST control)
